Results taken from ChEMBL document CHEMBL4513216, “Probing the Open Global Health Chemical Diversity Library for Multistage-Active Starting Points for Next-Generation Antimalarials” (ACS Infect Dis, 2020).
In all, about 69,000 compounds went through this assay and about 8,600 (12%) showed an effect of 50% or more. Only a selection was taken, and strong results are over-represented in it overall.

Test system: Plasmodium berghei
Test: Screen against P. berghei liver stage (PbLuc), transformed with Luciferase, at 10uM
Assay type: functional, HepG2
Details: tested at 10 uM

Compound	INHIBITION
CNc1ncccc1CN1CCN(C)CC(C(=O)N(C)C)C1 (centres undefined)	0.696%
Cc1nn(C)c2cnn(Cc3ccc(C(=O)N4CCCCC4)o3)c12	21.7%
Cc1ccc(C(C)N(C)Cc2nc3c(cnn3C)c(=O)[nH]2)c(C)c1 (centres undefined)	8.315%
CC(=O)c1ccc(CNC(=O)c2cc(C#N)cn2C)nc1C	12%
O=C(c1cc2c(s1)CCC2)N1CCN(c2cnccn2)CC1	-8.66%
COc1nn(C)c2c1CCCN(C(=O)c1ccccc1F)C2	3.25%
CSc1ccc(C(=O)C2CCCN(C(=O)CCn3cnnn3)C2)cc1 (centres undefined)	5.91%
CSc1ncc(C(=O)N(C)C(C)Cc2ccccn2)cn1 (centres undefined)	-1.16%
Cc1ccc(NC2(C(=O)NCc3c(C)n[nH]c3C)CCCC2)cc1	11.6%
COc1ccc(OC)c(C2CC(=O)Nc3nc(N4CCOCC4)sc32)c1 (centres undefined)	7.66%
N[C@H]1CN(C(=O)CCC(F)(F)F)C[C@@H]1c1ccccc1	36.5%
CC(C)NC(=O)C1CCN(c2snc3ccccc23)CC1	-15.5%
COCCNC(=O)Cn1c(-c2ccc(F)cc2)nc(C)c(CCO)c1=O	-20.7%
Cc1csc(CNc2cccc(OCCN3CCCC3)c2)n1	28%
Cc1ccnc(NC(=O)c2ccc(-n3ncc(C#N)c3N)cc2)c1	68.8%
CS(=O)(=O)NCC1CCCN(C(=O)c2cccc(F)c2)C1 (centres undefined)	38.5%
Cc1c(O)cccc1C(=O)N1CCCC2(C1)C(=O)N(C)c1ccccc12 (centres undefined)	17.7%
O=C(Cc1ccc2c(c1)OCCO2)NC1CC1	-60.4%
Cc1cnc(C(=O)N2CCC3(CCN(Cc4ccccn4)C3=O)C2)cn1 (centres undefined)	-39.2%
O=C1CC(c2ccncc2)C2(CCN(C(=O)NC3CC3)CC2)N1 (centres undefined)	33.4%
CNCC(=O)N1CCCC(c2nccnc2Oc2cccc(F)c2)C1 (centres undefined)	49.5%
CCC1=NN2C(=N)C(=Cc3cccn3-c3ccc(Cl)cc3)C(=O)N=C2S1	76.7%
O=C(Nc1nccs1)C1CCCN1Cc1ccccn1 (centres undefined)	87.6%
Fc1ccccc1OCCc1cc(C2CCNC2)n[nH]1 (centres undefined)	-14.1%
Cc1ccc(N2CC[C@H]3OCC[C@@]3(C(=O)NCC3CC3)C2)nn1	12.5%
CO[C@H]1CN(S(=O)(=O)c2ccccc2F)C[C@@]12CCCO2	3.48%
Cc1cc(S(=O)(=O)N2CCCc3cc(Cl)ccc32)sc1C(=O)O	-12.5%

Compound	INHIBITION
O=C(NCCCO)c1nc(-c2ccc3cc[nH]c3c2)no1	-108%
Cc1ccc(CN(CCCn2ccnc2)Cc2ccccc2O)s1	54.4%
CC(=O)NCC1CCC2(CCN(c3ncc(C(C)=O)c(C)n3)CC2)O1 (centres undefined)	56.7%
COc1cc(OC)c2nc(NCCN3CCNC3=O)cc(C)c2c1	7.92%
O=C(c1cc2cc(I)ccc2[nH]1)N1CCC(Nc2cccnn2)CC1	9.54%
Cc1csc(NC(=O)C(C)Oc2ccc3c(c2)OCO3)n1 (centres undefined)	16.2%
O=c1c2cnc(N3CCCCC3)nc2ccn1-c1ccccc1	19.7%
C=C(C)COc1ccccc1C(=O)N1CCC(C(=O)NCC)C1 (centres undefined)	48.5%
Cc1cc(NCc2cccnc2)n2nc(C)cc2n1	-10.4%
CCc1nnc2n1CCN(C(=O)C(C)Oc1ccc(C#N)cc1)C2 (centres undefined)	-48.3%
COc1cccc(CC2(C(=O)O)CCN(c3ccc(Cl)cn3)CC2)c1	30.8%
CCc1c(C)sc2nc3n(CCN4CCOCC4)nc(SC)n3c(=O)c12	17.7%
COc1ncccc1C(=O)N1CCC(Nc2ccc(C)nn2)CC1	33.7%
Cc1nnc(C(C)Nc2cccc(COCCc3ccccc3)c2)o1 (centres undefined)	19.7%
Cc1cc(S(=O)(=O)N(C)CC(N)=O)ccc1Br	34.6%
O=C(COc1ccccc1)NCC1CC1	3.63%
CC1=CC(C)(C)N(CN2C(=O)c3ccccc3C2=O)c2ccc(C)cc21	67.4%
CCn1nc(C)c2ncnc(N(C)Cc3ccco3)c21	52.4%
CSCC(=O)N1CCc2c(cnc(C)c2-c2noc(-c3ccco3)n2)C1	33%
O=C(Nc1ccnc(OC2CCOC2)c1)c1ccc(F)cc1Cl (centres undefined)	17.6%
O=C(C1CCN(Cc2nc(-c3ccco3)no2)CC1)N1CCCC1	25.1%
CN(C)C(=O)CN1C[C@H]2CC[C@@H](C1)N(C/C=C/c1ccc(F)cc1)C2	52.5%
CCC(CNC(=O)c1ccc(C(N)=O)cc1)Oc1cccc(F)c1 (centres undefined)	33.2%
CN1CCN(Cc2nnc(C3CCN(S(C)(=O)=O)CC3)n2C)CC1	-14.3%
COc1ccc(CCC(=O)N2CCCC(n3cncn3)C2)cc1 (centres undefined)	-7.35%
Cc1cccc(CN2C(=O)CC[C@@H]3[C@H]2CCN3CC2CCOCC2)n1	38.1%
CC1CN(C)CCN1C(=O)Nc1nc(-c2ccco2)cs1 (centres undefined)	14%
